The results in this text go back to article PMC4336329 (PLoS ONE, 2015).

The whole screen tested about 310,000 compounds, of which about 14,000 (4.5%) showed an effect of 50% or more. Effects have a minus sign here. Only a selection was taken, and strong results are over-represented in it overall.
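Further: peak tail current of the secondary pulse compared with the same well before compound.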

The target of the assay is human ether-à-go-go-related gene (hERG) potassium channel (human, UniProt Q12809). Description: primary screen, population patch clamp on CHO cells stably expressing hERG; higher = less effect of the substance.
human ether-à-go-go-related gene (hERG) potassium channel, sequence (Q12809 whole entry, looked up): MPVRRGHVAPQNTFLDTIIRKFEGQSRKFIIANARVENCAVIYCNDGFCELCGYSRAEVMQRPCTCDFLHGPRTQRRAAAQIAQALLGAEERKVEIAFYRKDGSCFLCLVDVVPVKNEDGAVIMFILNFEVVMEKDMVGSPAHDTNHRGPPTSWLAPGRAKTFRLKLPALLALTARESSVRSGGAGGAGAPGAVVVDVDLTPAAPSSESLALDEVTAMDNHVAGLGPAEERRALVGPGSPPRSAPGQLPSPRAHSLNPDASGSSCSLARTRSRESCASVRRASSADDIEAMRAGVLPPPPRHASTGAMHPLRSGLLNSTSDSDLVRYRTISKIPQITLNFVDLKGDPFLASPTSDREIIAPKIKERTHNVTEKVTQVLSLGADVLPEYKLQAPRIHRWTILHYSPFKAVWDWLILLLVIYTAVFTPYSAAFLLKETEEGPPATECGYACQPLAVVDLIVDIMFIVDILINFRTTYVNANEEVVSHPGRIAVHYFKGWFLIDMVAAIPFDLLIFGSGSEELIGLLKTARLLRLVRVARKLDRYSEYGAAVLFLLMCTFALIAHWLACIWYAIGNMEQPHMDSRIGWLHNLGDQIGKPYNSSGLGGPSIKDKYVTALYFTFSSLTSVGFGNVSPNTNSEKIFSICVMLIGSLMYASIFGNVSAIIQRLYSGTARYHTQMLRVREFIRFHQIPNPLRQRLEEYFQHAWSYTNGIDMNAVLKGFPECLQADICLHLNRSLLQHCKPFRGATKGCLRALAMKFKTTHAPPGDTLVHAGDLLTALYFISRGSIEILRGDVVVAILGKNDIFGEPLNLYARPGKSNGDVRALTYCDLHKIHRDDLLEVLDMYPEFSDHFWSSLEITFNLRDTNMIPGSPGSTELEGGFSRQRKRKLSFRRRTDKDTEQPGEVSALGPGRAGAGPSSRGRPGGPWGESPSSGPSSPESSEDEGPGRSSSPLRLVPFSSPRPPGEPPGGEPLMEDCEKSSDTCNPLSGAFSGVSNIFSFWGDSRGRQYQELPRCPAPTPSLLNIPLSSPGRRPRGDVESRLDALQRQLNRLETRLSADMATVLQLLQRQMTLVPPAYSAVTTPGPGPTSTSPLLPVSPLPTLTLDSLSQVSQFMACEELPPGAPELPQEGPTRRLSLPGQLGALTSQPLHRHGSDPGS
In the case of `Cc1ccc(S(=O)(=O)N2CCC(C(=O)OCC(=O)N3CCC(C)CC3)CC2)cc1C`, the “hERG current change (%, negative = inhibition) at 10uM” value stood at 7.85%.

Take `COc1ccc(C2(C(=O)NCCCN3CCOCC3)CCOCC2)cc1.Cl`: the “hERG current change (%, negative = inhibition) at 10uM” value was 10.6%.

On to `CCN(C(=O)COC(=O)c1ccc(Cl)cc1N)C1CCCCC1`, for which the “hERG current change (%, negative = inhibition) at 10uM” value is -9.34%.

Take `O=S(=O)(NCC(c1cccnc1)N1CCN(c2ccccc2F)CC1)c1cccs1` (centres unmarked): the “hERG current change (%, negative = inhibition) at 10uM” value was -60.5%.

In the case of `COC(=O)N1CCN(c2ccc(Cl)c(Cl)c2)CC1`, the “hERG current change (%, negative = inhibition) at 10uM” value is reported as -1.86%.

In the case of `Cc1ccc(CS(=O)(=O)Cc2ccc(C(=O)NCCCN3CC(C)CC(C)C3)o2)cc1` (centres unmarked), the “hERG current change (%, negative = inhibition) at 10uM” value is -60.2%.

For `CN(C)S(=O)(=O)c1ccc(Cl)c(NC(=O)CN2CCc3ccccc3C2)c1`, the “hERG current change (%, negative = inhibition) at 10uM” value is on record as -12.7%.

Turning to `N#Cc1c(N)nc2c(c1-c1ccccc1)CCCC2`, the “hERG current change (%, negative = inhibition) at 10uM” value is recorded as -1.63%.

Turning to `O=S(=O)(Nc1cccc2cn[nH]c12)c1ccc(F)cc1`, the “hERG current change (%, negative = inhibition) at 10uM” value is reported as -5.83%.

`Cc1ccsc1C(=O)NNC(=O)COc1ccccc1Cl`: the “hERG current change (%, negative = inhibition) at 10uM” value is listed as 16.9%.

On to `CCOc1ccccc1N(CC(=O)Nc1ccc(OC)cc1OC)S(=O)(=O)c1ccccc1`, for which the “hERG current change (%, negative = inhibition) at 10uM” value is recorded as 14.6%.

For the compound `N#Cc1ccc(S(=O)(=O)N2CCN(CC(=O)Nc3ccccc3C(=O)NC3CC3)CC2)cc1`, the “hERG current change (%, negative = inhibition) at 10uM” value was -73.9%.

In the case of `CCOc1ccc(/C=N/N(C)c2ccccc2)cc1OC`, the “hERG current change (%, negative = inhibition) at 10uM” value was 15.8%.

For the compound `Cc1nnc(SCC(=O)N2c3ccccc3CC2C)s1` (centres unmarked), the “hERG current change (%, negative = inhibition) at 10uM” value is recorded as -54.2%.

As for `CCOC(=O)C1C2C=CC3(CN(Cc4cccs4)C(=O)C13)O2` (centres unmarked), the “hERG current change (%, negative = inhibition) at 10uM” value was 1.73%.

On to `Cc1cc(C)nc(NC(=O)CSc2nn(C)c(=S)s2)n1`, for which the “hERG current change (%, negative = inhibition) at 10uM” value is listed as -0.37%.

On to `COc1ccc(CCNC(=O)Cn2nc([N+](=O)[O-])c(Br)c2C)cc1OC`, for which the “hERG current change (%, negative = inhibition) at 10uM” value is -0.503%.

For the compound `COC(=O)Cc1c(CSc2ccccc2)oc2ccc(O)c(CN(C)C)c12`, the “hERG current change (%, negative = inhibition) at 10uM” value is given as -47.8%.

Regarding `O=C(c1ccco1)N1CCN(c2cc(N3CCOCC3)c(F)cc2[N+](=O)[O-])CC1`, the “hERG current change (%, negative = inhibition) at 10uM” value is listed as -49.6%.

Regarding `CSc1cccc(NC(=O)C2CCCN(S(=O)(=O)c3cccs3)C2)c1` (centres unmarked), the “hERG current change (%, negative = inhibition) at 10uM” value is 3.76%.

Regarding `O=C(COC(=O)c1cccc(OC(F)F)c1)NC(=O)NC1CCCCC1`, the “hERG current change (%, negative = inhibition) at 10uM” value is 11.1%.

For `CC(Oc1ccccc1Cl)C(=O)Nc1ccc(S(=O)(=O)Nc2nccs2)cc1` (centres unmarked), the “hERG current change (%, negative = inhibition) at 10uM” value is reported as -0.857%.

Regarding `COc1ccccc1-n1cnc2cc(NS(=O)(=O)c3ccc(Br)cc3)ccc21`, the “hERG current change (%, negative = inhibition) at 10uM” value turned out to be -3.3%.
